A short description of assay [1]: AP1 Signaling Pathway (AID 357). Also: % is scaled to controls: 0 for no effect and ±100 for the full control effect. To be noted: ME-180 AP-1-bla reporter, EGF-induced, beta-lactamase ratio, 5 h; at 7.69 µM (top of the series) unless noted. A digest of the protocol: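 AP-1-bla ME-180 cells with beta-lactamase reporter under AP-1 response element, stimulated with EC50 EGF; compounds titrated, 5 hours at 37 degrees Celsius. CCF4 read at 460/530 nm ratio; positive and negative modulators judged by AC50.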

The target in assay [2] is Cytochrome P450 1A2 (Homo sapiens) (UniProt P05177). Description: p450-cyp1a2 (AID 410; calls by dose curve;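 also: -100% = full effect of reference inhibitor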). The following applies: recombinant CYP1A2, luciferin-ME demethylation, luminescence; series mostly up to 11.4 µM. A digest of the protocol: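 Inhibition was calculated relative to 57 uM furafylline (full inhibition). The reaction used human CYP1A2 at 20nM with Luciferin-ME at its Km, 100uM, driven by an NADPH-regenerating system for 60 min at room temperature.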
Sequence of Cytochrome P450 1A2 (Homo sapiens) (P05177 whole entry, looked up): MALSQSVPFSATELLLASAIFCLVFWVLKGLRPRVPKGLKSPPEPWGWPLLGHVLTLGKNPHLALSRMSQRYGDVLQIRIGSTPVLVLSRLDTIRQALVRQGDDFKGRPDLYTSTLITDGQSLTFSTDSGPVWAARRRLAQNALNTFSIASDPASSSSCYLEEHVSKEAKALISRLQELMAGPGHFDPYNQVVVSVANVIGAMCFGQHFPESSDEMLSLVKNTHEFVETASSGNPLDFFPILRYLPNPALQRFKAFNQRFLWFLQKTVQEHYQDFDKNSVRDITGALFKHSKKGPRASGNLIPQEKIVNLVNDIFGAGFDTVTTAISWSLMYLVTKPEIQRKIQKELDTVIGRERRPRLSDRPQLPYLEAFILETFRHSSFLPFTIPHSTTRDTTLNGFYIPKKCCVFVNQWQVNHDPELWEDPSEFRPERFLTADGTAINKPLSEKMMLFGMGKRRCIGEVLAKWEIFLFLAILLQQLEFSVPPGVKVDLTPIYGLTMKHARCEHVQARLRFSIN

A short description of assay [3]: NFAT Signaling Pathway (AID 444).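 Also: carbachol stimulus at about its EC50 of 1 µM final; % is scaled to controls: 0 for no effect and ±100 for the full control effect.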 To be noted: Jurkat NFAT-bla M1, carbachol, beta-lactamase ratio, 5 h; at 7.69 µM (top of the series) unless noted. A digest of the protocol: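 Jurkat cells with NFAT-driven β-lactamase reporter and co-expressed M1 receptor, stimulated with carbachol (final 1 uM, ~EC50), compound titration, 5 h at 37 °C. CCF4 loaded 1 h at RT; 460/530 nm ratio gave %activity and AC50.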

A short description of assay [4]: Stat Signaling Pathway (AID 446).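 Also: ME-180 cervical cancer cells given 40 pM IL-6 alongside compound; SIE-controlled beta-lactamase reporter measured as 460/530 nm FRET emission ratio; % is scaled to controls: 0 for no effect and ±100 for the full control effect.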 To be noted: ME-180 SIE beta-lactamase reporter, IL-6 stimulated, 5 h; at 7.69 µM (top of the series) unless noted. The essentials:
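ME-180 SIE-bla cells; overnight plating; cpd + IL-6 40 pM, 5 h, 37 C; LiveBLAzer 2.5 h RT; 460/530 nm emission ratio. Normalized to 300 pM IL-6 and 125 nM JAK inhibitor controls.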

The target in assay [5] is Glucocorticoid receptor (Homo sapiens) (UniProt P04150). Description: GR-GFP Redistribution (AID 450;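 active = compounds whose dose series gives a full or clear partial fitted curve of increased nuclear translocation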; also: potency is read from the fitted curve at half-maximal effect). To be noted: U2OS GR-GFP nuclear translocation, laser cytometry, 2 h.
Sequence of Glucocorticoid receptor (Homo sapiens) (P04150 whole entry, looked up): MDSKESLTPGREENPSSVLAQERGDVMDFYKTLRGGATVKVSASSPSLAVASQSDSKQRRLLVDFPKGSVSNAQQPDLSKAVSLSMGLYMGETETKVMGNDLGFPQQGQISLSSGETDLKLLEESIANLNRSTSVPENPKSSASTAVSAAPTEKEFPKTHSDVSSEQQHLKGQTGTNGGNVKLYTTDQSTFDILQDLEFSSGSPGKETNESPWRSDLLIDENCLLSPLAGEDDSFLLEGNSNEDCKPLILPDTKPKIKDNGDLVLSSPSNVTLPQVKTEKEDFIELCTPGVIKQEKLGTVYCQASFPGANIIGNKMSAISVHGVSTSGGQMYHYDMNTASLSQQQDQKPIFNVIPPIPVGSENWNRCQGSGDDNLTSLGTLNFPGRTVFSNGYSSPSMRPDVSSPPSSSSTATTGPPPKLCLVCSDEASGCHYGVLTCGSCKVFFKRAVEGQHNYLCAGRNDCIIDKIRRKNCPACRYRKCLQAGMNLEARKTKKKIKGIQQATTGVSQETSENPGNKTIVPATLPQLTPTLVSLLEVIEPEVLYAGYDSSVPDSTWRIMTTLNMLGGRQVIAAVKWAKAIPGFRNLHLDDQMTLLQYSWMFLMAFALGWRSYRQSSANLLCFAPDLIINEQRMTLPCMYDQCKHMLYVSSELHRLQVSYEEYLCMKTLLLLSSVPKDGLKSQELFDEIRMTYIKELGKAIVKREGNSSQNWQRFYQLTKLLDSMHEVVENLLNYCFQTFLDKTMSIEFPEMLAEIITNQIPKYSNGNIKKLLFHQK
For assay [6] the target is unchanged. In words: GR-EFC Redistribution (AID 451; calls by dose curve; also: potency is read from the fitted curve at half-maximal effect). To be noted: CHO-K1 GR-EFC translocation, beta-gal luminescence, 2 h. A digest of the protocol:
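CHO-K1 cells expressing nuclear EA and GR-ED fragments of b-gal; compounds titrated up to 46 uM final, 2 h at 37 C. GR nuclear translocation read as complemented b-gal luminescence after 1 h RT detection.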

Assay [7] deals with Mitogen-activated protein kinase 10 (Mus musculus) (UniProt Q61831). In words: JNK3 AlphaScreen Assay (AID 530).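 Also: kinase came from lysate of stimulated human HepG2 cells; signal reports phosphorylation of biotinylated GST-cJun 1-79 at Ser73 with 10 µM ATP; % is scaled to controls: 0 for no effect and ±100 for the full control effect.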 The following applies: JNK3 lysate, c-Jun phosphorylation; series mostly up to 57.1 µM. The essentials: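 qHTS format: compounds tested as titrations against IL-1beta/TNF-alpha-activated HepG2 lysate JNK3 with biotin-GST-cJun substrate and 10 uM ATP at room temperature. Loss of anti-phospho-cJun AlphaScreen signal indicates inhibition.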
(In general: Alpha assays give light when donor and acceptor beads are brought close together.)

Assay [8] concerns the target 3',5'-cyclic-AMP phosphodiesterase 4B (Homo sapiens) (UniProt Q07343). In words: qHTS Assay for Inhibitors of PDE-IV (AID 607; active = well fitted activation curve with a large enough effect in the main read-out, with a control signal flat, not every such curve was filed as active; also: % of control where 0% means no effect). The following applies: HEK293 ACTOne CNG channel cells, membrane potential fluorescence; series mostly up to 22.9 µM. The essentials:
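ACTOne HEK293 cells carry a modified cAMP-gated CNG channel and express endogenous PDE4; plated 1000 cells/well, compounds up to 22.9 uM final. Membrane-potential dye fluorescence (ex 535/em 590) was read; parental cells received 10 uM forskolin + 100 uM RO 20-1724.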
A general note: In qHTS, concentration-response curves come from the screen itself.

In assay [9] the target is Lysosomal acid glucosylceramidase (Homo sapiens) (UniProt P04062). In words: Glucocerebrosidase-p2 (AID 348; in the data active = potency below about 10 µM; also: potency is read from the fitted curve at half-maximal effect). To be noted: purified GBA, blue fluorogenic substrate, 40 min. A digest of the protocol: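 Compounds titrated from 0.6 nM upwards against 0.2 nM enzyme in pH 5.9 citric acid/KH2PO4, taurocholate, tween-20; blue fluorogenic substrate 80 uM, 40 min room temperature, stopped and read Ex 365/Em 440 for AC50.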
Sequence of Lysosomal acid glucosylceramidase (Homo sapiens) (P04062 whole entry, looked up): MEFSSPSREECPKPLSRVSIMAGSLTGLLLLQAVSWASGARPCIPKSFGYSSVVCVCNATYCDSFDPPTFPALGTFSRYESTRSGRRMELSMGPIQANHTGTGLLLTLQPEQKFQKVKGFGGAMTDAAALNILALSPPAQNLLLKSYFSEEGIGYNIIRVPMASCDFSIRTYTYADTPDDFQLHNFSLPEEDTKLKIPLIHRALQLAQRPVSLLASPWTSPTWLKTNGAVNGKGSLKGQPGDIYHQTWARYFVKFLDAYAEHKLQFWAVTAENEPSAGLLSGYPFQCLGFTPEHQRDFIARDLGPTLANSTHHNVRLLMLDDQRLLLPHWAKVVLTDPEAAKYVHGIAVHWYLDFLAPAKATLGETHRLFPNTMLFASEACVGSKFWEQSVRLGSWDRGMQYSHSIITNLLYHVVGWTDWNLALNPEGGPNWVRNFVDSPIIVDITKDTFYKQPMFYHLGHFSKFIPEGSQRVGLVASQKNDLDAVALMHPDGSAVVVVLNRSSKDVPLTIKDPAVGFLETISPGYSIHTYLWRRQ

Assay [10] concerns the target Cytochrome P450 2D6 (Homo sapiens) (UniProt P10635). In words: qHTS Assay for Inhibitors and Substrates of Cytochrome P450 2D6 (AID 891; active = well fitted curve in the direction sought with a large enough effect; an effect the other way counts as inactive or inconclusive; also: potency is read from the fitted curve at half-maximal effect; nearly all actives have a fitted effect of over 60% in size). To be noted: recombinant CYP2D6, luciferin-ME EGE luminescence; series mostly up to 11.4 µM. A digest of the protocol: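 Human CYP2D6 (5 nM) with 30 uM Luciferin-ME EGE (at Km) in 100 mM KPO4, compound preincubated 10 min, then NADPH regeneration system for 60 min at room temperature. Luciferin read by luminescence; normalized to 1.43 uM quinidine.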

Assay [11] has as its target Cytochrome P450 2C19 (Homo sapiens) (UniProt P33261). In words: qHTS Assay for Inhibitors and Substrates of Cytochrome P450 2C19 (AID 899; active = well fitted curve in the direction sought with a large enough effect; an effect the other way counts as inactive or inconclusive; also: potency is read from the fitted curve at half-maximal effect; nearly all actives have a fitted effect of over 60% in size). To be noted: recombinant CYP2C19, luciferin-H EGE luminescence; series mostly up to 11.4 µM. The essentials: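 Luminescent read-out of luciferin formed from Luciferin-H EGE (10uM, equal to KM). Enzyme 5nM in 50mM KPO4; compound added, 10 min at 37C, then NADPH regenerating system for 60 min at 37C. Full inhibition defined by 57uM ketoconazole.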

A short description of assay [12]: qHTS Assay for Identification of Small Molecule Agonists for Hypoxia Response Element Signaling Pathway (AID 914; active = well fitted activation curve with a large enough effect in the signal ratio, with a control signal flat, not every such curve was filed as active; the % refers to the signal ratio; also: % of control where 0% means no effect). The following applies: ME-180 (cervical carcinoma) HRE-bla reporter, beta-lactamase ratio, CoCl2, 17 h; active compounds read high. A digest of the protocol: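 Compounds in a titration series were added to ME-180 reporter cells alongside an EC50 level of CoCl2. After 17 hours, beta-lactamase activity was read as the 460nm/530nm emission ratio of CCF4, giving AC50 values.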

The target in assay [13] is Tyrosyl-DNA phosphodiesterase 1 (Homo sapiens) (UniProt Q9NUW8). In words: Confirmation Assay for Inhibitors of Tyrosyl-DNA Phosphodiesterase (TDP1) (AID 489007; active = well fitted curve in the direction sought with a large enough effect; an effect the other way counts as inactive or inconclusive; also: potency is read from the fitted curve at half-maximal effect; nearly all actives have a fitted effect of over 40% in size). To be noted: recombinant human TDP1 enzymatic activity, dose-response. The essentials: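 Confirmation of primary-screen follow-ups in a qHTS format. Substrate cleavage by Tdp1 (1 nM) of a 3'-phosphotyrosine-FITC, 5'-biotin oligo (15 nM) was monitored as decreased AlphaScreen signal after a 5 min room-temperature reaction.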
Sequence of Tyrosyl-DNA phosphodiesterase 1 (Homo sapiens) (Q9NUW8 whole entry, looked up): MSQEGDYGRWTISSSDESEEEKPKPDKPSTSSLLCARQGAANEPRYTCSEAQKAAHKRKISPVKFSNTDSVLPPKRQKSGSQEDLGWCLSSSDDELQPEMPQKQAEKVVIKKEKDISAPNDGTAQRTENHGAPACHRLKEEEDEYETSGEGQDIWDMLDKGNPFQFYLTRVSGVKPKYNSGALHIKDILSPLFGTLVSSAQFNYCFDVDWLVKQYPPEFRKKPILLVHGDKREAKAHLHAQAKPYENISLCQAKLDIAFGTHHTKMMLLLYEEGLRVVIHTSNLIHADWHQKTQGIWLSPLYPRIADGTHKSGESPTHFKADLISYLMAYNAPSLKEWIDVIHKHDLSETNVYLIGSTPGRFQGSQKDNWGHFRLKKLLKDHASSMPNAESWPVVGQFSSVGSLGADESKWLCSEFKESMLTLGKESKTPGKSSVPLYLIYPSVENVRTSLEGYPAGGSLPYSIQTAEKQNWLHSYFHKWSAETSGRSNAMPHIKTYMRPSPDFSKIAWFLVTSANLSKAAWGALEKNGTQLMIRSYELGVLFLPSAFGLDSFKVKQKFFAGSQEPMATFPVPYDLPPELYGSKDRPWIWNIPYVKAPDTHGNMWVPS

A number with no mark means an inactive call. Inconclusive results are not listed. Activity calls are given as the source filed them. Unless noted, calls follow the shape of the dose curve; as a rule, active = well fitted curve in either direction with a large enough effect (not every such curve was filed as active); inconclusive = small, poorly fitted or top-dose-only effect, or another doubt; inactive = flat fitted curve, though single readings scatter.

Sequence of 3',5'-cyclic-AMP phosphodiesterase 4B (Homo sapiens) (Q07343 whole entry, looked up): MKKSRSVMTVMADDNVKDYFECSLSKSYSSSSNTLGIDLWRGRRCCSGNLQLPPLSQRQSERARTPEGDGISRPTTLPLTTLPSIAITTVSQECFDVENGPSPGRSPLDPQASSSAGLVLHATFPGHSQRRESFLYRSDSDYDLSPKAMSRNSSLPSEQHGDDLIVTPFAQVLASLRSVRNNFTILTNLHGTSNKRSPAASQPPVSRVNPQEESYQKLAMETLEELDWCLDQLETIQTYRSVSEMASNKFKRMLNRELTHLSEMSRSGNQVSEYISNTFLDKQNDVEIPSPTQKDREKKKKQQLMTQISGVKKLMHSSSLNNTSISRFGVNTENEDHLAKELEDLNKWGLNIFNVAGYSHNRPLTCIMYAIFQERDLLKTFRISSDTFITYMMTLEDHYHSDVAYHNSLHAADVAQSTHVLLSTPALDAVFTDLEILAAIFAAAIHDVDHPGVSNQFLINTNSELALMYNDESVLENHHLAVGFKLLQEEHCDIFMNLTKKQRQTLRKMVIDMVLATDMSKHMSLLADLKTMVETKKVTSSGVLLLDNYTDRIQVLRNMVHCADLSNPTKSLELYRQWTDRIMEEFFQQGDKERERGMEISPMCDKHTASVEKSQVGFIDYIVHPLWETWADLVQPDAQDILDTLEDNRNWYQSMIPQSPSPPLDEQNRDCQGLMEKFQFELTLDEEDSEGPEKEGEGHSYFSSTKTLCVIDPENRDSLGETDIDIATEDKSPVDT
Sequence of Cytochrome P450 2D6 (Homo sapiens) (P10635 whole entry, looked up): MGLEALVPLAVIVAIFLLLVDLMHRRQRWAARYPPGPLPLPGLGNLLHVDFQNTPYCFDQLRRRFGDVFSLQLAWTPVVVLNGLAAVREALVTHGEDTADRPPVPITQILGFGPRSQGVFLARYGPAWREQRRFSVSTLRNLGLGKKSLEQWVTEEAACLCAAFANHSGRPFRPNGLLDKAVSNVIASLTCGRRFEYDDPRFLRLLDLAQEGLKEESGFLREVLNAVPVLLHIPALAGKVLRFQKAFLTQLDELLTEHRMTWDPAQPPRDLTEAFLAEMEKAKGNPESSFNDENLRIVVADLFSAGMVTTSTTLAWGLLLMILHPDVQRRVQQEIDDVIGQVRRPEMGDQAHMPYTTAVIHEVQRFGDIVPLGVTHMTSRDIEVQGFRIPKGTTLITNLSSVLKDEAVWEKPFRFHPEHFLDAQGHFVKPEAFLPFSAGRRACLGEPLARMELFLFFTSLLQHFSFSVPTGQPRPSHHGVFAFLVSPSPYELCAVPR
Sequence of Cytochrome P450 2C19 (Homo sapiens) (P33261 whole entry, looked up): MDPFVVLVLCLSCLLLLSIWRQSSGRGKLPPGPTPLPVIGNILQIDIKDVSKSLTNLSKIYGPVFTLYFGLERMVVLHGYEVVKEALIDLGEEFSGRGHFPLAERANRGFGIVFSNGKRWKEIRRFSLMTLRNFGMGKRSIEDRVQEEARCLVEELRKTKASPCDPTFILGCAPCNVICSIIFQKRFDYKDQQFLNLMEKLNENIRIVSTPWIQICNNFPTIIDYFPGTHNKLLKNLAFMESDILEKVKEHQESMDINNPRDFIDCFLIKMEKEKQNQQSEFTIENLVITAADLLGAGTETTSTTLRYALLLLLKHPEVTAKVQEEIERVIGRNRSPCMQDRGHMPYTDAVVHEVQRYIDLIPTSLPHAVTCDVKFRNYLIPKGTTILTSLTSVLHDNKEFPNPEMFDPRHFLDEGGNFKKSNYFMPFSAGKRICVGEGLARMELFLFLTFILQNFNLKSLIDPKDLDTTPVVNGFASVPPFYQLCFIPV

Consider `CCC1(CCSC(=N)N)C(=O)NC(=O)NC1=O`, for which the activity change, negative = inhibition in assay [1] was 6.2%; in assay [2], -10.9% [at 2.29 µM]; in [3], 1.26%; in assay [7], 3.03% [at 11.4 µM]. Further, the activity, negative = inhibition in assay [4] was -4.63%. For the same molecule, the values for the Potency in [5] and in assay [6] were over 46 µM and over 9.22 µM, respectively. Further, in assay [8], the call was inactive.

With `CC[C@H]1CN2CCc3cc(OC)c(OC)cc3[C@H]2C[C@@H]1C[C@H]1NCCc2c1[nH]c1ccc(O)cc21`, the Potency in assay [9] was over 11.4 µM; in assay [5], over 46 µM; in assay [6] it was over 9.22 µM. Further, the activity change, negative = inhibition is -118% (active) in assay [1], -128% (active) in [3] and -2.73% [at 11.4 µM] in [7]. Besides, the outcome in assay [8] was inactive.

Take `CS(=O)(=O)O[C@H]1CN2CCC1CC2`: the values for the Potency in assay [9], in assay [5] and in assay [6] were over 11.4 µM, over 46 µM and over 9.22 µM, respectively. In addition, the Potency result in [2] is “inactive”. Also, the activity change, negative = inhibition in assay [3] is -10.5%; in assay [7], 2.61% [at 11.4 µM]. Moreover, the activity, negative = inhibition in [4] is -2.65%. In addition, the molecule was called inactive in [8].

As for `CN[C@H](Cc1ccccc1)c1cccc(OC)c1O`, the Potency in [9] is over 11.4 µM; in assay [6], over 9.22 µM; in [10], 0.0398 µM (active); in assay [11], 2 µM (active). The activity change, negative = inhibition was 4.57% in assay [1], 10.1% in assay [3] and 1.41% [at 11.4 µM] in assay [7]. Further, the activity, negative = inhibition in [4] was -6.4%. In assay [8], the molecule was called inactive.

As for `CN(C)CS/C(N)=N/[C@H](O)C(Cl)(Cl)Cl`, the Potency in [9] was over 11.4 µM; in assay [6], over 9.22 µM. Also, the activity change, negative = inhibition is 1.46% in assay [1], 23.1% in [3] and 3.54% [at 11.4 µM] in assay [7]. Also, the activity, negative = inhibition in assay [4] was 3.46%. Also, in [8], the molecule was classed as inactive. Further, the activation in [12] is 7.72%.

As to `O=[N+]([O-])c1cc(-c2ccc([As](=O)(O)O)cc2)ccc1[As](=O)(O)O`, the Potency is over 11.4 µM in assay [9], over 46 µM in assay [5], over 9.22 µM in assay [6] and 89.1 µM (active) in assay [13]. For the same molecule, the activity change, negative = inhibition in assay [1] was 3.12%; in assay [7], 2.81% [at 11.4 µM]. Also, the activity, negative = inhibition in assay [4] is 1.81%. Also, the result in assay [8] was inactive. In [12], the activation is 1.51%.

As for `ClCC[N+]12CC[N+](CCCl)(CC1)C2` (tested in a mixture with another compound), in assay [9], the Potency is over 11.4 µM. In addition, the activity change, negative = inhibition in [1] was 1.69%; in assay [3], -23.8%; in [7], 2.18% [at 11.4 µM]. The activity, negative = inhibition in [4] was 3.41%. Further, in assay [8], the result was inactive.
